# Experimental data: PubChem BioAssay AID460 (PCMD, 2006)
# About 100 (0.17%) of roughly 58,000 compounds were called active. Rule as the data show it: active = inhibition above about 45%; inactive = the rest. The entries come from a sample that favours actives as a whole. Where a SMILES comes first, the peptide text is derived from it. The star is where a group is joined. Bz = O=C(c1ccccc1)*
# Biological target: Procathepsin L (Homo sapiens) (UniProt P07711)
# Experiment: inhibitors of human cathepsin L, biochemical (AID 460);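 also: 0% = enzyme with no compound and 100% = no enzyme blank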
# Conditions: purified cathepsin L, fluorogenic substrate, fluorescence; stronger effect = higher value;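 tested at 10 µM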
# Procathepsin L (Homo sapiens), sequence (P07711 114-288 limits assumed): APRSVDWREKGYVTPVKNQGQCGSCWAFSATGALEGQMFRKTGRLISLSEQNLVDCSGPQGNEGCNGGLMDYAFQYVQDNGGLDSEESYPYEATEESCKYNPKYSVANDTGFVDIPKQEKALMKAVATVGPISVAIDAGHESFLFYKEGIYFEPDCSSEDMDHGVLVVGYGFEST
# Procathepsin L (Homo sapiens), sequence (P07711 292-333 limits assumed): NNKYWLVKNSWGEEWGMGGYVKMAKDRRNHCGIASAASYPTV
row,SMILES,inhibition
1,O=c1cccc(-c2ccc(Br)cc2)o1,11.7% (inactive)
2,CN(C(=O)C1CCOC1)c1nnc(-c2cccnc2)s1 (stereo not given),49.5% (active)
3,COc1ccc(Br)cc1/C=N/n1c(C)nnc1C,12.8% (inactive)
4,Cc1nc(-c2ccc(NC(=O)c3cccs3)cc2)cs1,6.73% (inactive)
5,Cc1cnc(C(=O)OCC(=O)Nc2ccc(Cl)cc2Cl)cn1,-0.6% (inactive)
6,CC(C)Cc1nc(N2CCOCC2)c(C#N)c2c1CCC2,-1.22% (inactive)
7,CCCC1CC(C)(C(=O)Cn2[nH]c(=O)ccc2=O)OC1=O (stereo not given),3.89% (inactive)
8,CCCC(C(=O)NCc1ccco1)N(C(=O)CNS(=O)(=O)c1ccccc1)C1CCCC1 (stereo not given),10.1% (inactive)
9,C=CCOc1nc2c(c(=O)n(C)c(=O)n2C)n1Cc1ccc(Cl)cc1Cl,31.1% (inactive)
10,Fc1ccccc1OCCCCn1cncn1,-6.79% (inactive)
11,COc1ccc2occ(C(=O)c3ccc(N=C(C)N(C)C)cc3)c2c1,1.28% (inactive)
12,COC(=O)c1cc(S(=O)(=O)NC2CCN(Cc3ccccc3)CC2)cn1C,-7.14% (inactive)
13,CCCCCCC(=O)N(O)C1CC(=O)N(c2ccccc2)C1=O (stereo not given),-5.53% (inactive)
14,Cn1c(/C(C#N)=C2/CCCCCN2)nc2ccccc21,-2.23% (inactive)
15,Cc1ccccc1-c1ccc(Nc2ccc(C(=O)N3CCOCC3)cc2)nn1,-0.35% (inactive)
16,O=C(CCN1C(=O)COc2ccccc21)NCCCN1CCN(c2ccc(F)cc2)CC1,5.08% (inactive)
17,Cc1ccc(-c2nnn(CC(=O)N(CCO)C(C(=O)NC(C)(C)C)c3ccncc3)n2)cc1 (stereo not given),-1.4% (inactive)
18,C=CCc1cccc2cc(C(=O)OCC)c(=O)oc12,5.84% (inactive)
19,Cc1cccc(OCc2nnc(SCc3nc4cc(C(F)(F)F)ccc4c(=O)[nH]3)o2)c1,-0.3% (inactive)
20,CCOc1cccc(C(=O)Nc2cccnc2)c1,-6.37% (inactive)

row,SMILES,inhibition
1,Cc1c(C)c2cc3c4c(oc3c(C)c2oc1=O)CCCC4,2.98% (inactive)
2,CN(CCCC(=O)Nc1nccs1)S(=O)(=O)c1ccc(Cl)cc1,-4.71% (inactive)
3,Cc1ccc(N2C(=O)CC(NCc3ccc4c(c3)OCO4)C2=O)cc1Cl (stereo not given),-2.37% (inactive)
4,COCCNC(=O)C(C#N)c1nc2ccccc2nc1N1CCN(Cc2ccc3c(c2)OCO3)CC1 (stereo not given),-9.53% (inactive)
5,CC12COC3(C(=O)Nc4ccc(Cl)cn4)CC1CCC32C (stereo not given),11.5% (inactive)
6,CCN(CC)S(=O)(=O)c1cccc(C(=O)Nc2ccccc2)c1,-8.69% (inactive)
7,Cc1ccc(S(=O)(=O)C2(S(=O)(=O)c3ccc(C)cc3)CCCC2)cc1,-3.77% (inactive)
8,Cc1cc(NC(=O)CCC2COc3ccccc3O2)no1 (stereo not given),0.43% (inactive)
9,N#Cc1c(N)n(CCOC(=O)c2ccc(Cl)cc2)c2nc3ccccc3nc12,-4.03% (inactive)
10,C=CCN1C(=O)C(O)(CC(=O)c2ccc(Cl)cc2)c2ccccc21 (stereo not given),0.03% (inactive)
11,N#CC(C(=O)c1ccc(S(=O)(=O)N2CCCCCC2)cc1)c1nc2ccccc2[nH]1 (stereo not given),-6.58% (inactive)
12,CCCc1cc(=O)[nH]c(SCC(=O)OCc2ccccc2)n1,-7.39% (inactive)
13,COc1ccccc1CNC(=O)C1CCN(S(C)(=O)=O)CC1,2.28% (inactive)
14,CCn1c(CSc2nncn2-c2ccc(OC)cc2)nc2cc(S(=O)(=O)N(C)C)ccc21,15% (inactive)
15,c1ccc(-n2ncc3c2ncn2c(C4CCCCC4)nnc32)cc1,1.98% (inactive)
16,CC(=O)N1C(=O)C2(Nc3ccccc3N2)c2ccccc21,1.65% (inactive)
17,COc1ccc(CCNc2ncnc3nc[nH]c23)cc1OC,-2.05% (inactive)
18,COC(=O)c1c(NC(=O)c2cccs2)sc2c1CCCC2,-9.15% (inactive)
19,Cc1ccc(C(=O)Nc2ccc3c(c2)OCO3)cc1S(=O)(=O)N1CCCCC1,41.8% (inactive)
20,CCCC(=O)N1c2ccccc2NC2=C(C(=O)CCC2)C1c1ccc(F)cc1 (stereo not given),3.55% (inactive)

row,SMILES,inhibition
1,c1ccc(CSc2nnc(-c3ccco3)c(-c3ccco3)n2)cc1,10.8% (inactive)
2,COc1ccc(S(=O)(=O)Nc2ccc3c(c2)OCO3)cc1Cl,3.1% (inactive)
3,CC1CCc2c(sc3c2C2=NS(=O)(=O)CCN2C=N3)C1 (stereo not given),0.12% (inactive)
4,Cc1ccc(-c2cc(C(F)(F)F)n3nc(C(=O)N4CCCC4)cc3n2)cc1,-2.27% (inactive)
5,Cc1ccc(OCC(O)CN2CCN(CC(O)COc3ccc(C)cc3Cl)CC2)c(Cl)c1 (stereo not given),24.6% (inactive)
6,CCCOC(=O)CC1C(=O)NCCN1Cc1ccc(F)cc1 (stereo not given),-5.6% (inactive)
7,CCOC(=O)C1=C(C)NC(=O)N(C(C)=O)C1c1ccc(Cl)cc1 (stereo not given),12.8% (inactive)
8,Cn1c(=O)c(C(=O)Nc2ncccn2)c(O)c2ccccc21,-15.3% (inactive)
9,COc1ccc2c(c1OC)C(=O)N(c1ncn[nH]1)C2,2.08% (inactive)
10,CCn1c2c(c3ccc(OC)cc31)CCCC2=O,-5.8% (inactive)
11,O=C(NC(Cc1ccccc1)C(=O)N1CCCC1C(=O)O)c1ccccc1 (stereo not drawn) (Bz-Phe-Pro-OH; configuration not given here),17.6% (inactive)
12,Nc1ccc(SCCN2C(=O)c3ccccc3C2=O)cc1,7.88% (inactive)
13,COc1ccc(N2CCN(CCNC(=O)CCN3C(=O)COc4ccccc43)CC2)cc1,104% (active)
14,CN1CCN(S(=O)(=O)c2ccc3[nH]cc(C(=O)O)c(=O)c3c2)CC1,-3.14% (inactive)
15,Cc1cc(C)cc(NC(=O)N2CCC(NC(=O)c3ccc(F)cc3)CC2)c1,15.2% (inactive)
16,O=C(NC12CC3CC(CC(C3)C1)C2)N1CCCC(CO)C1 (stereo not given),2.74% (inactive)
17,CCCCOc1ccc(-c2ncc(C(=O)OCC)c(N)n2)cc1,4.53% (inactive)
18,CCCn1c(=NC(C)=O)c(C(=O)OCC)cc2c(=O)n3ccccc3nc21,-149% (inactive)
19,CN(C(=O)c1ccno1)c1nnc(-c2cccnc2)s1,-4.38% (inactive)
20,CC(C)n1c(C(O)c2ccccc2)nc2ccccc21 (stereo not given),2.15% (inactive)
